Results as given in PubChem BioAssay AID1159580 (chemical genetic matrix, 2015).
Values joined by “and” are separate entries in the source; they are usually repeats but may differ in a detail not shown here. Equal entries are not always repeated. The whole screen tested about 5,500 compounds, of which about 2,000 (36%) were called active. Another 18% or so got no clear call; they are omitted. No stated cut-off is given here; in the data, active means normalized growth mostly below about 0.91 (no sharp cut-off); inconclusive means no clear call, values can overlap the other calls; inactive means mostly above about 0.92. Some of the results follow.

Test: chemical genetic growth profiling, strain panel (AID 1159580);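 further: tested at 20 µM; growth read once vehicle control cultures reached saturation at 30 °C; 1 = growth at the plate median or of vehicle wells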
Details: S. cerevisiae deletion strains, growth OD

For `COc1c(OC)c2occc2c2oc(=O)ccc12`, the normalized growth (locus YAL021C, strain ccr4, stronger effect = lower value) was 0.988 (inactive), the normalized growth (locus YAL026C, strain drs2, stronger effect = lower value) was 0.987 (inactive) and the normalized growth (locus YAL030W, strain snc1, stronger effect = lower value) was 0.99 (inactive). The normalized growth (locus YBL061C, strain skt5, stronger effect = lower value) was 0.979 (inactive), the normalized growth (locus YBR009C, strain hhf1, stronger effect = lower value) was 0.958 (inactive) and the normalized growth (locus YBR021W, strain FUR4, stronger effect = lower value) was 1.01 (inactive). The normalized growth (locus YBR023C, strain chs3, stronger effect = lower value) was 0.976 (inactive), the normalized growth (locus YBR171W, strain sec66, stronger effect = lower value) was 0.973 (inactive) and the normalized growth (locus YBR229C, strain ROT2, stronger effect = lower value) was 0.967 (inactive). For the same compound, the normalized growth (locus YBR231C, strain swc5, stronger effect = lower value) was 0.96 (inactive), the normalized growth (locus YBR279W, strain paf1, stronger effect = lower value) was 0.973 (inactive) and the normalized growth (locus YCL011C, strain gbp2, stronger effect = lower value) was 0.979 (inactive). For the same compound, the normalized growth (locus YCL016C, strain dcc1, stronger effect = lower value) was 0.98 (inactive), the normalized growth (locus YCL029C, strain bik1, stronger effect = lower value) was 0.983 (inactive) and the normalized growth (locus YCL061C, strain MRC1, stronger effect = lower value) was 0.978 (inactive). The normalized growth (locus YCL069W, strain vba3, stronger effect = lower value) was 0.989 (inactive), the normalized growth (locus YCR088W, strain abp1, stronger effect = lower value) was 0.987 (inactive) and the normalized growth (locus YDL005C, strain med2, stronger effect = lower value) was 0.998 (inactive). For the same compound, the normalized growth (locus YDL035C, strain GPR1, stronger effect = lower value) was 0.924 (inactive), the normalized growth (locus YDL040C, strain nat1, stronger effect = lower value) was 0.981 (inactive) and the normalized growth (locus YDL074C, strain BRE1, stronger effect = lower value) was 0.86 (inactive). For the same compound, the normalized growth (locus YDL101C, strain DUN1, stronger effect = lower value) was 0.949 (inactive), the normalized growth (locus YDL134C, strain PPH21, stronger effect = lower value) was 0.948 (inactive) and the normalized growth (locus YDL185W, strain tfp1, stronger effect = lower value) was 0.945 (inactive). The normalized growth (locus YDL192W, strain arf1, stronger effect = lower value) was 0.866 (active), the normalized growth (locus YDR001C, strain nth1, stronger effect = lower value) was 0.973 (inactive) and the normalized growth (locus YDR069C, strain doa4, stronger effect = lower value) was 1 (inactive). The normalized growth (locus YDR101C, strain arx1, stronger effect = lower value) was 0.927 (inactive), the normalized growth (locus YDR137W, strain rgp1, stronger effect = lower value) was 0.952 (inactive) and the normalized growth (locus YDR159W, strain sac3, stronger effect = lower value) was 1.01 (inactive). The normalized growth (locus YDR162C, strain NBP2, stronger effect = lower value) was 0.822 (active), the normalized growth (locus YDR195W, strain ref2) was 1.14 [resistant] (active) and the normalized growth (locus YDR297W, strain sur2, stronger effect = lower value) was 0.974 (inactive). The normalized growth (locus YDR318W, strain mcm21, stronger effect = lower value) was 0.95 (inactive), the normalized growth (locus YDR334W, strain swr1, stronger effect = lower value) was 0.967 (inactive) and the normalized growth (locus YDR335W, strain msn5, stronger effect = lower value) was 0.978 (inactive). The normalized growth (locus YDR388W, stronger effect = lower value) was 0.959 (inactive), the normalized growth (locus YDR392W, strain spt3, stronger effect = lower value) was 0.765 (inactive) and the normalized growth (locus YDR502C, strain sam2, stronger effect = lower value) was 0.918 (active). The normalized growth (locus YEL003W, strain gim4, stronger effect = lower value) was 0.982 (inactive), the normalized growth (locus YEL037C, strain rad23, stronger effect = lower value) was 0.981 (inactive) and the normalized growth (locus YEL061C, strain CIN8 (second series), stronger effect = lower value) was 0.984 (inactive). The normalized growth (locus YEL061C, strain CIN8, stronger effect = lower value) was 0.963 (inactive), the normalized growth (locus YER015W, strain faa2, stronger effect = lower value) was 0.972 (inactive) and the normalized growth (locus YER016W, strain bim1, stronger effect = lower value) was 0.984 (inactive). The normalized growth (locus YER110C, stronger effect = lower value) was 0.949 (inactive), the normalized growth (locus YER111C, strain swi4, stronger effect = lower value) was 0.992 (inactive) and the normalized growth (locus YER155C, strain BEM2 (second series), stronger effect = lower value) was 0.832 (active). The normalized growth (locus YER155C, strain BEM2, stronger effect = lower value) was 0.962 (inactive), the normalized growth (locus YER167W, strain BCK2, stronger effect = lower value) was 0.97 (inactive) and the normalized growth (locus YFR010W, strain ubp6, stronger effect = lower value) was 0.98 (inactive). For the same compound, the normalized growth (locus YGL078C, strain dbp3, stronger effect = lower value) was 0.979 (inactive), the normalized growth (locus YGL086W, strain mad1, stronger effect = lower value) was 0.937 (inactive) and the normalized growth (locus YGL167C, strain pmr1, stronger effect = lower value) was 0.975 (inactive). The normalized growth (locus YGL173C, strain kem1, stronger effect = lower value) was 0.986 (inactive), the normalized growth (locus YGL227W, strain vid30, stronger effect = lower value) was 0.994 (inactive) and the normalized growth (locus YGL240W, strain doc1, stronger effect = lower value) was 0.931 (inactive). For the same compound, the normalized growth (locus YGL248W, strain PDE1, stronger effect = lower value) was 0.95 (inactive), the normalized growth (locus YGL253W, strain hxk2, stronger effect = lower value) was 0.956 (inactive) and the normalized growth (locus YGR078C, strain PAC10, stronger effect = lower value) was 0.882 (inactive). The normalized growth (locus YGR135W, strain pre9, stronger effect = lower value) was 0.881 (active), the normalized growth (locus YGR252W, strain gcn5, stronger effect = lower value) was 0.802 (inactive) and the normalized growth (locus YHR013C, strain ard1, stronger effect = lower value) was 1.01 (inactive). The normalized growth (locus YHR027C, strain rpn1, stronger effect = lower value) was 0.984 (inactive), the normalized growth (locus YHR030C, strain SLT2, stronger effect = lower value) was 0.945 (inactive) and 0.955 (inactive) and the normalized growth (locus YHR079C, strain IRE1 (second series), stronger effect = lower value) was 0.977 (inactive). The normalized growth (locus YHR079C, strain IRE1, stronger effect = lower value) was 0.944 (inactive), the normalized growth (locus YHR094C, strain hxt1, stronger effect = lower value) was 0.985 (inactive) and the normalized growth (locus YHR129C, strain ARP1, stronger effect = lower value) was 0.959 (inactive). For the same compound, the normalized growth (locus YHR142W, strain chs7, stronger effect = lower value) was 0.904 (inactive), the normalized growth (locus YHR200W, strain rpn10, stronger effect = lower value) was 0.923 (inactive) and the normalized growth (locus YIL066C, strain RNR3, stronger effect = lower value) was 0.88 (inactive). The normalized growth (locus YIL073C, strain SPO22, stronger effect = lower value) was 0.955 (inactive), the normalized growth (locus YIL125W, strain kgd1, stronger effect = lower value) was 0.979 (inactive) and the normalized growth (locus YIR030C, strain dcg1, stronger effect = lower value) was 0.962 (inactive). The normalized growth (locus YJL092W, strain hpr5, stronger effect = lower value) was 0.972 (inactive), the normalized growth (locus YJL095W, strain BCK1 (second series), stronger effect = lower value) was 0.974 (inactive) and the normalized growth (locus YJL095W, strain BCK1, stronger effect = lower value) was 0.785 (active) and 0.957 (inactive). For the same compound, the normalized growth (locus YJL115W, strain asf1, stronger effect = lower value) was 0.984 (inactive), the normalized growth (locus YJL129C, strain trk1, stronger effect = lower value) was 0.993 (inactive) and the normalized growth (locus YJL134W, strain LCB3, stronger effect = lower value) was 0.967 (inactive). For the same compound, the normalized growth (locus YJL154C, strain vps35, stronger effect = lower value) was 0.987 (inactive), the normalized growth (locus YJL164C, strain tpk1, stronger effect = lower value) was 0.966 (inactive) and the normalized growth (locus YJL166W, strain qcr8, stronger effect = lower value) was 0.945 (inactive). The normalized growth (locus YJL168C, strain set2, stronger effect = lower value) was 0.977 (inactive), the normalized growth (locus YJL187C, strain SWE1 (second series), stronger effect = lower value) was 0.947 (inactive) and the normalized growth (locus YJL187C, strain SWE1, stronger effect = lower value) was 0.973 (inactive). For the same compound, the normalized growth (locus YJR043C, strain POL32, stronger effect = lower value) was 0.887 (inactive).
